The subject of assay [1] is Plasmodium falciparum Sir2 (PF13_0152, Sir2A). Kind of assay: pfSir2 binders on small-molecule microarrays, primary screen, biochemical, small-molecule microarray, 635 nm fluorescence (AID 1098).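 Also: score merges spot fluorescence intensity with its signal-to-noise ratio.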 The settings on record: small-molecule microarray binding, fluorescence 635 nm; higher = more signal.
The nature of assay [2]: small-molecule microarray binders of probe aDKK1, primary screen, biochemical, biotinylated probe, 635/667 nm fluorescence (AID 1099).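 Also: score merges 667nm spot fluorescence with signal to noise across triplicate slides.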 The settings on record: higher = more signal.
A short description of assay [3]: small-molecule microarray binders of probe aCHRDL2, primary screen, biochemical, biotinylated probe, 635/667 nm fluorescence (AID 1100). As to conditions: higher = more signal.
Assay [4] can be described thus: splicing luciferase reporter signal modulators, primary screen, spliceosome inhibition project, cell-based, HEK293, splice +/- reporter (AID 1101).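 Also: HEK293 cells carrying a splicing-competent luciferase reporter gene; test concentration not given here.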 As to conditions: luminescence, 24 h, higher = more signal, called active from +8 up or from −8 down.
Assay [5] deals with Fibroblast growth factor 10 (Homo sapiens) (UniProt O15520). The experiment in a line: FGF10 binders on small-molecule microarrays, primary screen, biochemical, small-molecule microarray, 635 nm fluorescence (AID 1102). As to conditions: FGF10 binding, fluorescence 635 nm, higher = more signal.
The subject of assay [6] is glycogen synthase kinase-3 (GSK3A per assay name; protocol says GSK3B). The experiment in a line: GSK3 binders on small-molecule microarrays, primary screen, biochemical, small-molecule microarray, 635 nm fluorescence, GSK3A (AID 1103). Also: the record names both GSK3A and GSK3B. As to conditions: small-molecule microarray binding, fluorescence 635 nm; higher = more signal.
Assay [7] deals with Epidermal growth factor receptor (Homo sapiens) (UniProt P00533). Kind of assay: EGFR binders on small-molecule microarrays, primary screen, biochemical, small-molecule microarray, 635 nm fluorescence (AID 1104).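 Also: score merges 667 nm emission intensity with spot signal to noise over triplicate slides.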 The settings on record: EGFR binding, higher = more signal.
Assay [8] addresses Follistatin-related protein 3 (Homo sapiens) (UniProt O95633). Kind of assay: FSTL3 binders on small-molecule microarrays, primary screen, biochemical, small-molecule microarray, 635 nm fluorescence (AID 1105).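 Also: score merges emission near 667 nm and signal to noise per printed spot across three slides.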 As to conditions: FSTL3 binding, higher = more signal.
Assay [9] concerns the target Dickkopf-related protein 1 (Homo sapiens) (UniProt O94907). Kind of assay: DKK1 binders on small-molecule microarrays, primary screen, biochemical, small-molecule microarray, 635 nm fluorescence scan (AID 1106).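 Also: score merges emission near 667 nm with signal to noise over three replicate slides.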 The settings on record: DKK1 binding, higher = more signal.
In assay [10] the test system is Inhibin beta A chain (activin A). The experiment in a line: INHBA (activin A) binders on microarrays, primary screen, biochemical, small-molecule microarray, 635 nm fluorescence scan (AID 1107).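 Also: mouse activin A protein probed at 4.33 µg/mL on printed slides; score merges bound-protein fluorescence near 667 nm with spot signal-to-noise.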 The settings on record: small-molecule microarray binding, higher = more signal.
In assay [11] the test system is Human papillomavirus type 1a protein E7 (residues 44-93). The experiment in a line: HPV1a E7 fragment binders on microarrays, primary screen, biochemical, small-molecule microarray, residues 44-93, 635 nm fluorescence (AID 1108).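 Also: E7 fragment applied at 1 µg/mL in TBST for 1 h at 4 C; score combines spot fluorescence with its signal to noise ratio.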 The settings on record: small-molecule microarray binding, fluorescence 635 nm; higher = more signal.
A short description of assay [12]: modulators of HCV replicon luciferase signal, primary screen, HCV replication inhibitor project, Huh7 cells, luciferase reporter (AID 1109).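 Also: huh7 hepatoma cells harbouring a luciferase neomycin HCV replicon reporter; luciferase luminescence as measure of HCV replicon replication; test concentration not given here.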 The settings on record: 48 h, higher = more signal.
Assay [13] addresses Left-right determination factor 2 (Homo sapiens) (UniProt O00292). The experiment in a line: LEFTY2 binders on small-molecule microarrays, primary screen, biochemical, small-molecule microarray, 635 nm fluorescence scan (AID 1110). The settings on record: LEFTY2 binding, higher = more signal.
For assay [14], the target named is Calmodulin-1 (Homo sapiens) (UniProt P0DP23). The experiment in a line: CALM1 binders on microarrays, EGTA buffer, profiling panel, biochemical, small-molecule microarray, Cy5-labelled CALM1 (AID 1111).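 Also: labelled calmodulin applied in Tris saline Tween buffer holding calcium plus EGTA and DTT.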 The settings on record: Cy5-CALM1 binding fluorescence, higher = more signal.
For assay [15] the target is unchanged. The experiment in a line: calcium-bound CALM1 binders on microarrays, profiling panel, artefact control for SMM control-protein annotation, biochemical, small-molecule microarray, Cy5-labelled CALM1, plus calcium (AID 1112).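 Also: score merges spot fluorescence with signal to noise from triplicate slides.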 As to conditions: Cy5-CALM1 binding fluorescence, higher = more signal.
Assay [16] in a line: small-molecule microarray binders of probe aWnt5a, primary screen, biochemical, biotinylated probe, 635/667 nm fluorescence (AID 1113).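 Also: score merges 667 nm fluorescence intensity with signal-to-noise per printed feature.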 As to conditions: higher = more signal.
A short description of assay [17]: small-molecule microarray binders of probe aShh, primary screen, biochemical, biotinylated probe, 635/667 nm fluorescence (AID 1114).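 Also: probe is biotin-labelled aShh protein from a stem cell growth factor screen; measures binding of labelled protein to compounds printed on the slide; score merges feature fluorescence at 667 nm with signal-to-noise.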 As to conditions: higher = more signal.
Assay [18] can be described thus: small-molecule microarray binders of probe aNog, primary screen, biochemical, biotinylated probe, 635/667 nm fluorescence (AID 1115).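 Also: probe is biotinylated aNog protein used at 0.15 µg/mL for 1 h at 4 C; z-score combines 667 nm fluorescence of each spot with its signal to noise.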 As to conditions: higher = more signal.
The target in assay [19] is Torsin-1A-interacting protein 1 (Homo sapiens) (UniProt Q5JTV8). The experiment in a line: LAP1 binders from COS7 cell lysate, primary screen, small-molecule microarray, 635/667 nm fluorescence (AID 1116). The settings on record: COS7-hLAP1 lysate binding, 635 nm fluorescence, higher = more signal.
Assay [20] concerns the target Alpha-bungarotoxin (Bungarus multicinctus) (UniProt P60615). The experiment in a line: alpha-bungarotoxin binders on microarray, profiling panel, artefact control for SMM control protein annotation, biochemical, small-molecule microarray, Alexa647 label, 635/667 nm fluorescence (AID 1117). The settings on record: alpha-BTX-A647 binding fluorescence, higher = more signal.

Activity calls are given as the source filed them.

Alpha-bungarotoxin (Bungarus multicinctus), sequence (P60615 whole entry, looked up): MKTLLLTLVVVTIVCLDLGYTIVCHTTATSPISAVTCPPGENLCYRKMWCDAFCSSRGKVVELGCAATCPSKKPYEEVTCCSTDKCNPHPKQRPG
Left-right determination factor 2 (Homo sapiens), sequence (O00292 whole entry, looked up): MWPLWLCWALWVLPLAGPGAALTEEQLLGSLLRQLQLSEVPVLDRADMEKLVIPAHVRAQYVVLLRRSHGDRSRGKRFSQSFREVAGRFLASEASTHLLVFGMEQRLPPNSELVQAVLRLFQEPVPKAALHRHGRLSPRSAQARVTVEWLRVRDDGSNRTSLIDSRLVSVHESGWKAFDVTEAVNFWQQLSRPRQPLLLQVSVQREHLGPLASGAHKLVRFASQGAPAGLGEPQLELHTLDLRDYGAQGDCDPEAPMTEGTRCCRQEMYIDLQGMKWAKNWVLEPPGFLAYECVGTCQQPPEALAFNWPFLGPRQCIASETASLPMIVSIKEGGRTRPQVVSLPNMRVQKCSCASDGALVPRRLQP
Epidermal growth factor receptor (Homo sapiens), sequence (P00533 whole entry, looked up): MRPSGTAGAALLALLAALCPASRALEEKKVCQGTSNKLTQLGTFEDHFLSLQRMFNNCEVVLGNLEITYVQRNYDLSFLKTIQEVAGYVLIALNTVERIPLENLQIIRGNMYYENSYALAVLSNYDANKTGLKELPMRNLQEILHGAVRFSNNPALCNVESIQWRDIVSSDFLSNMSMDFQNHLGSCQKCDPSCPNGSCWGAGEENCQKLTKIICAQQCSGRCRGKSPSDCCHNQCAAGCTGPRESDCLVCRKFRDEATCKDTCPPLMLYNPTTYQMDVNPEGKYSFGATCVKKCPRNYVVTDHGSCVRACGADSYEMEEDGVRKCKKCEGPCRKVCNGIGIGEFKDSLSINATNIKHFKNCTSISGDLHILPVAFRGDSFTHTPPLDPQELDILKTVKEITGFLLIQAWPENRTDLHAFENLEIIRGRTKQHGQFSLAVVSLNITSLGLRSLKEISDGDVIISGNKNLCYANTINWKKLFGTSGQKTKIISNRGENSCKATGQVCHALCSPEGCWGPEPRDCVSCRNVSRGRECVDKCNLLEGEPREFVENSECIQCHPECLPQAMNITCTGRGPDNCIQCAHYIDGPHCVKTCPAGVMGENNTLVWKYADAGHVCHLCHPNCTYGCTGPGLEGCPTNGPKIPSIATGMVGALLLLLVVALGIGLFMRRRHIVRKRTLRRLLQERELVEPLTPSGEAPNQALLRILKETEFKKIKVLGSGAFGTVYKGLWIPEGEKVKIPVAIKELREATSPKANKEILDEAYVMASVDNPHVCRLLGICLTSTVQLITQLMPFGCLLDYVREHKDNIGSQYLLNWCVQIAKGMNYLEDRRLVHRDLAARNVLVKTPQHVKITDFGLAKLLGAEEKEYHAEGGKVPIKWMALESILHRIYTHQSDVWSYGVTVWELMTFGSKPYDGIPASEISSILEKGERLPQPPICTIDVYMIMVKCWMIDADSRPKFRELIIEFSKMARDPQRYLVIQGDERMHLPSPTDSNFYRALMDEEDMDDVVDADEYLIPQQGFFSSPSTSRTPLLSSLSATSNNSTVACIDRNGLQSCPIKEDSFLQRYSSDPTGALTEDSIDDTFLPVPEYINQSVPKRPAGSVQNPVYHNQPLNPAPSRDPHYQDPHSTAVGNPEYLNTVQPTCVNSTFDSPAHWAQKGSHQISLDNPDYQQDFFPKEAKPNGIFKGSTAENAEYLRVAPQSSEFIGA
Fibroblast growth factor 10 (Homo sapiens), sequence (O15520 whole entry, looked up): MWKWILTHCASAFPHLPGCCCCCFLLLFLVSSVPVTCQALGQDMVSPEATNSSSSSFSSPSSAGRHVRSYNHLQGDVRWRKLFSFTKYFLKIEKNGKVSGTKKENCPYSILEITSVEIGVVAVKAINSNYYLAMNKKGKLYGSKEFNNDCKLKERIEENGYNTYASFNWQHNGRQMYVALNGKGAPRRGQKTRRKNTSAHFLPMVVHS
Torsin-1A-interacting protein 1 (Homo sapiens), sequence (Q5JTV8 whole entry, looked up): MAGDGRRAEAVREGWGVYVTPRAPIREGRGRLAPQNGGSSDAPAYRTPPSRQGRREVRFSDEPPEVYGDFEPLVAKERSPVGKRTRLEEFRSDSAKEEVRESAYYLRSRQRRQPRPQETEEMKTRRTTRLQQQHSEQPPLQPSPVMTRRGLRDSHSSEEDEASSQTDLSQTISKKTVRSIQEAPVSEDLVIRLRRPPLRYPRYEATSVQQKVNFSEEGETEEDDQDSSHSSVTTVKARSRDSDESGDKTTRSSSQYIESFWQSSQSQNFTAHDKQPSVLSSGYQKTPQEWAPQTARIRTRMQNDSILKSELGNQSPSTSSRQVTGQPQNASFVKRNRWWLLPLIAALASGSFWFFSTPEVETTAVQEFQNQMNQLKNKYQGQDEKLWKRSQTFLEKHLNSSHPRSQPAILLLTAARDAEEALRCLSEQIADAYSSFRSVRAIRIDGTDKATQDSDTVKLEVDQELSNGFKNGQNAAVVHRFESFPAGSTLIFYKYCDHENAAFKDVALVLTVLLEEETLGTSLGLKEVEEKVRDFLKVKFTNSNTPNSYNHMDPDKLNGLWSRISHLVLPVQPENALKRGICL
Dickkopf-related protein 1 (Homo sapiens), sequence (O94907 whole entry, looked up): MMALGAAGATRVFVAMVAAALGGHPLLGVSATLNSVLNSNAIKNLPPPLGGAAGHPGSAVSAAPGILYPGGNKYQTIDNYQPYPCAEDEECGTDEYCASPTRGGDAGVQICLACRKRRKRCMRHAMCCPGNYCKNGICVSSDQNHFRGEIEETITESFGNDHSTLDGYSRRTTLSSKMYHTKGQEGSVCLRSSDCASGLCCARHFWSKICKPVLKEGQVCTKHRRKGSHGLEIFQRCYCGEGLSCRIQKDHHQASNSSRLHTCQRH
Follistatin-related protein 3 (Homo sapiens), sequence (O95633 whole entry, looked up): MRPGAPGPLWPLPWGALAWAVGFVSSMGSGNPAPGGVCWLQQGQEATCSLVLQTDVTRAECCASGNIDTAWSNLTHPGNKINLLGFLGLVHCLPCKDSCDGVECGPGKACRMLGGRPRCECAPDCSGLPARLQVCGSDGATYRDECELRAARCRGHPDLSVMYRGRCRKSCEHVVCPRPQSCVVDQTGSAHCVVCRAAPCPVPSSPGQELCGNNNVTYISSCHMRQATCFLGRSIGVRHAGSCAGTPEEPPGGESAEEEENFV

`CCOC(=O)CCN1C(=O)[C@H]2[C@H]3[C@H](O)[C@H](O)CC(=NO[C@@H]4O[C@H](CO)[C@@H](O)[C@H](O)[C@H]4O)[C@H]3CC[C@H]2C1=O`: the composite z-score in [1] is 0.29; in assay [2], 0.198; in assay [3], -0.141; in assay [5], 0.655; in [6], 0.822; in assay [7] it was 0.563. Further, the composite z-score turned out to be 0.231 in assay [8]; 0.315 in assay [9]; 0.401 in [10]; 0.0713 in assay [11]; 0.523 in [13]; 0.112 in assay [14]. The composite z-score in [15] was -0.847; in assay [16] it was -0.0286; in assay [17], -0.156; in assay [18], -0.0309; in assay [19], -0.127; in assay [20], 0.263. Besides, the z-score in assay [4] is -0.265 (inactive); in assay [12] it was 0.587.
With `CC(C)=NO[C@H](C)c1cn([C@@H]2COC[C@H]2O)nn1`, the composite z-score is 0.52 in assay [1]; -0.0146 in [2]; -0.607 in [3]; 0.728 in assay [5]; 0.788 in [6]; 0.539 in assay [7]. The composite z-score in assay [8] was 0.67; in assay [9] it was 0.669; in assay [10], -0.0201; in assay [11], 0.427; in assay [13] it was 0.48; in assay [14] it was -0.312. The composite z-score in [15] is -0.956; in assay [16] it was -0.169; in assay [17], -0.138; in assay [18], -0.216; in assay [19], 0.26; in assay [20], 0.159. The z-score is -0.413 (inactive) in [4] and 0.78 in [12].
Turning to `CCOC(=O)[C@H](CC(C)C)NC(=O)CCC1CC(OC(=O)NCc2ccc3c(c2)OCO3)CC2(CCCC(COC(=O)NCCc3ccccc3OC)O2)O1` (stereo not given in full), the composite z-score in assay [1] was 0.608; in assay [2] it was -0.0877; in [3] it was -0.497; in [5], 0.533; in [6] it was 1.27; in assay [7] it was 0.461. The composite z-score is 1.01 in assay [8]; 0.434 in assay [9]; -0.344 in [10]; 1.31 in [11]; 0.613 in assay [13]; 0.618 in assay [14]. For the same compound, the composite z-score was -0.375 in assay [15]; -0.298 in [16]; -0.0626 in assay [17]; -0.41 in [18]; 0.389 in [19]; 0.556 in assay [20]. The z-score in assay [4] is 0.0955 (inactive); in assay [12], -0.621.
As to `CCN1C(=O)[C@H]2[C@H]3[C@H](O)[C@H](O)CC(=NO[C@@H](C)c4cc(-c5c(C)cc(C)cc5C)no4)[C@@H]3CC[C@H]2C1=O`, the composite z-score in [1] was 0.808; in assay [2], 0.101; in assay [3] it was -0.239; in assay [5], 0.841; in assay [6], 1.24; in assay [7], 0.451. The composite z-score was 1.18 in assay [8]; 0.647 in assay [9]; -0.989 in assay [10]; 1.02 in assay [11]; 0.685 in assay [13]; 0.224 in assay [14]. For the same compound, the composite z-score is -0.525 in assay [15]; -0.0799 in assay [16]; -0.0146 in assay [17]; -0.177 in assay [18]; 0.952 in [19]; 1.02 in assay [20]. The figures for the z-score in [4] and in [12] were -0.111 (inactive) and -0.946, respectively.
With `C[C@H]1CC[C@@H](C(=O)O)N[C@@H]1c1cccc(N2CCCC2=O)c1`, the composite z-score is 0.0371 in assay [1]; -0.154 in [2]; -0.496 in assay [3]; 0.184 in assay [5]; 0.631 in assay [6]; 0.376 in [7]. Moreover, the composite z-score in assay [8] is 0.285; in assay [9], 0.153; in assay [10], 0.292; in assay [11], 0.4; in assay [13], 0.263; in assay [14], -0.438. The composite z-score is -0.55 in assay [15]; -0.178 in assay [16]; -0.2 in [17]; -0.181 in assay [18]; 0.0221 in assay [19]; 0.197 in assay [20]. The z-score in assay [4] is -0.00389 (inactive); in assay [12], 1.09.

Source of the values: PubChem BioAssay.
